Experimental data published in PubChem BioAssay (NCATS).
Where “and” joins values, the source holds several entries; their conditions need not be identical. Equal values may be shown once. Calls of active or inactive are those of the source. Unless noted, calls follow the shape of the full dose curve.

What was measured:
[1] = target: Estrogen receptor (Homo sapiens) (UniProt P03372); assay: qHTS assay for small molecule antagonists of estrogen receptor alpha signaling (AID 588513; active = well fitted curve in the direction sought with a large enough effect in the signal ratio, with a control signal flat, not every such curve was filed as active; inconclusive = small, poorly fitted or top-dose-only effect, or effect the other way, or a change in a side signal; inactive = no such curve, though single readings can be large or run the other way; the % refers to the signal ratio; also: potency is read from the fitted curve at half-maximal effect)
Estrogen receptor (Homo sapiens), sequence (P03372 whole entry, looked up): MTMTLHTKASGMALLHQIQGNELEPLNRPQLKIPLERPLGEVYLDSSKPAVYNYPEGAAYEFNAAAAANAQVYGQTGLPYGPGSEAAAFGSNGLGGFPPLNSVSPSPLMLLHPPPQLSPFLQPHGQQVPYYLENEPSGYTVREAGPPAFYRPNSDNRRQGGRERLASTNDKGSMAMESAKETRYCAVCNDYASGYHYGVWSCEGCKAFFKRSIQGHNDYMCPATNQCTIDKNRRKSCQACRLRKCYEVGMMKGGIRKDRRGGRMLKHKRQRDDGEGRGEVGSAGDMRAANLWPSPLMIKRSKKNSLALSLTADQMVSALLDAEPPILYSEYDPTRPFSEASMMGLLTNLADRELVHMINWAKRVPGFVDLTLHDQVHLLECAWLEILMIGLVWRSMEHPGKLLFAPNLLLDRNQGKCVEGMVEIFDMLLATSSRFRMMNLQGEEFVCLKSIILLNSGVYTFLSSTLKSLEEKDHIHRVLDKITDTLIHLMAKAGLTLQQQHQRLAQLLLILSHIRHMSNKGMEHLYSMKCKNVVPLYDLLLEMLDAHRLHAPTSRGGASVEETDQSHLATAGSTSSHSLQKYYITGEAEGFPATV
In short: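 ER-alpha-UAS-bla GripTite HEK 293 cells in medium with 2% charcoal/dextran-treated FBS were preincubated 4 h at 37 C, dosed with compound (1:2 titration), stimulated with 0.5nM 17-beta-estradiol for 18 h, then read by CCF4 beta-lactamase fluorescence.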

[2] = target: Bile acid receptor (Homo sapiens) (UniProt Q96RI1); assay: qHTS assay for small molecule antagonists of farnesoid X receptor signaling (AID 588526); also: potency is read from the fitted curve at half-maximal effect
Bile acid receptor (Homo sapiens), sequence (Q96RI1 whole entry, looked up): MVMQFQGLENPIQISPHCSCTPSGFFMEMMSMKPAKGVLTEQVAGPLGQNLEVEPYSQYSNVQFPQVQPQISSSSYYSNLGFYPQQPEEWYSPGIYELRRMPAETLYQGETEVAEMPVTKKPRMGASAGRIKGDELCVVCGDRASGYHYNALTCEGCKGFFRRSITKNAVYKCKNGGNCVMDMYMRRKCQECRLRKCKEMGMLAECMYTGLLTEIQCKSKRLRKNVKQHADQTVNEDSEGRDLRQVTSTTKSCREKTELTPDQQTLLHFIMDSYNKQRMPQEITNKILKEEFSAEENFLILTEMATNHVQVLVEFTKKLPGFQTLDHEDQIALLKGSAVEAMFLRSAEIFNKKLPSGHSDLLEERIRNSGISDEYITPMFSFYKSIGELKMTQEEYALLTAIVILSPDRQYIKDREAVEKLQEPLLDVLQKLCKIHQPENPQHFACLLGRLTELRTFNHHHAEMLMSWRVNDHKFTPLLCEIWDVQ
In short: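 Beta-lactamase reporter antagonist mode: HEK293T FXR-UAS-bla cells, titrated compound, CDCA stimulation, 16 h 37 C, CCF4 dye 2 h RT. Data normalized to CDCA 50 uM and DMSO; Hill-fit IC50.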

[3] = qHTS assay for small molecule agonists of retinoid X receptor alpha signaling (AID 588544); details: HEK293T RXRa-UAS-bla, beta-lactamase reporter, 18 h; 530 nm emission
[4] = target: Thyroid hormone receptor beta (Homo sapiens) (UniProt P10828); assay: qHTS assay for small molecule antagonists of thyroid hormone receptor beta signaling (AID 588547; active = well fitted inhibition curve with a large enough effect in the signal ratio, with a control signal flat, not every such curve was filed as active; inconclusive = small, poorly fitted or top-dose-only effect, or effect the other way, or a change in a side signal; the % refers to the signal ratio;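 also: cells stimulated with 0.4 nM T3 agonist during compound exposure; series mostly up to about 77 µM; % is scaled to controls: 0 for no effect and ±100 for the full control effect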); details: TR-UAS-bla HEK293, beta-lactamase ratio, antagonist mode, 18 h
Thyroid hormone receptor beta (Homo sapiens), sequence (P10828 whole entry, looked up): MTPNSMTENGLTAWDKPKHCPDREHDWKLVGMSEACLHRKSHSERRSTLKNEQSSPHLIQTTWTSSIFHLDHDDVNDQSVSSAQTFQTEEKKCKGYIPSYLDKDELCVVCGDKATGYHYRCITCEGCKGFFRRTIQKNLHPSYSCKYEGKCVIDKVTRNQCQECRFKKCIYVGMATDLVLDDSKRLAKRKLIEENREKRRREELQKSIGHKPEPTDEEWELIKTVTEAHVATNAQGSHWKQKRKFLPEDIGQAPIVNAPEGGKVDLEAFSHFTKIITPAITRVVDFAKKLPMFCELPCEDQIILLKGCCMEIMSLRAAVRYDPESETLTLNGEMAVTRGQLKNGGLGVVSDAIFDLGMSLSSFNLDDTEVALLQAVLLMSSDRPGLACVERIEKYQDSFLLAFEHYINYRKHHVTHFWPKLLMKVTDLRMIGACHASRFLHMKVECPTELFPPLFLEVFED
In short: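 Inhibition of T3-driven (0.4nM final) beta-lactamase reporter activity was measured over 0.59 nM to 92 uM compound after 18 h at 37 C. The cells were GripTite HEK293 TR-UAS-bla in charcoal/dextran-stripped serum, with CCF4 ratio read-out and IC50 from Hill fits.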

[5] = qHTS assay for small molecule activators of the human pregnane X receptor (PXR) signaling pathway (AID 720659; call rule not given here; also: 0% is about no effect)
[6] = target: Androgen receptor (Homo sapiens) (UniProt P10275); assay: qHTS assay for small molecule agonists of androgen receptor signaling (AID 588515; active = well fitted curve in the direction sought with a large enough effect in the signal ratio, with a control signal flat; inconclusive = small, poorly fitted or top-dose-only effect, or effect the other way, or a change in a side signal; inactive = no such curve, though single readings can be large or run the other way; the % refers to the signal ratio; also: % is scaled to controls: 0 for no effect and ±100 for the full control effect); details: AR-UAS-bla HEK293, beta-lactamase ratio, agonist 16 h; stronger effect = higher value
Androgen receptor (Homo sapiens), sequence (P10275 whole entry, looked up): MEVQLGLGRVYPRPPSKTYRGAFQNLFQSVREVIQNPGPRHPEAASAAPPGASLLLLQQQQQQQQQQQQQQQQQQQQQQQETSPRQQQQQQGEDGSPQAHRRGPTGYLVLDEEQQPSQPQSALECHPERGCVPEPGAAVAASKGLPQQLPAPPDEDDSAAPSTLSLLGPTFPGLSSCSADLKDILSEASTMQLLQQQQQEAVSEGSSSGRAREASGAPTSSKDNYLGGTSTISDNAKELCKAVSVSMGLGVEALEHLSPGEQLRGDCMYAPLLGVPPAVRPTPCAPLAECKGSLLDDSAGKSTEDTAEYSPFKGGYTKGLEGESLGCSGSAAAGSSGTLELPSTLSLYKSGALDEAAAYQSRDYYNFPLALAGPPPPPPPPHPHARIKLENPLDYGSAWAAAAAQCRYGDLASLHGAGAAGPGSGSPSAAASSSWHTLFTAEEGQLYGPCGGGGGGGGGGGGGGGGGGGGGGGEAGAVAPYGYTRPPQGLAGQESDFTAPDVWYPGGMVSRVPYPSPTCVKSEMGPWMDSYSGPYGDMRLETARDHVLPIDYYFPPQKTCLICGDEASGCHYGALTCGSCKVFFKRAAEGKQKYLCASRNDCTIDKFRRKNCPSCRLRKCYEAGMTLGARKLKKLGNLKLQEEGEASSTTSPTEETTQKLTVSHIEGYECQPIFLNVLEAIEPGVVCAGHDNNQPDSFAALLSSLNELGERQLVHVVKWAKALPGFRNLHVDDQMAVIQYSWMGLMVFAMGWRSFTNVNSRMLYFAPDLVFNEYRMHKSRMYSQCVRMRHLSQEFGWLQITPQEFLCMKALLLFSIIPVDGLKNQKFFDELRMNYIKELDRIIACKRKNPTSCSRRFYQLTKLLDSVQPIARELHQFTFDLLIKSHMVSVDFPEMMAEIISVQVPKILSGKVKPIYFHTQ
In short: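 Stimulation of an AR-responsive β-lactamase reporter in GripTite HEK293 cells was measured after 16 h compound exposure at 37 °C, via CCF4 fluorescence after 2 h RT. EC50 from Hill fits, normalized to R1881 at 30 nM.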

[7] = target: Bile acid receptor (Homo sapiens) (UniProt Q96RI1); assay: qHTS assay for small molecule agonists of farnesoid X receptor signaling (AID 588527); details: HEK293T FXR-UAS-bla, beta-lactamase ratio, 16 h; activation: stronger effect = higher value;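 also: series mostly up to about 77 µM; 0% = vehicle basal and 100% = reference agonist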
In short: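 Quantitative HTS used FXR-UAS-bla HEK293T cells with 16 h compound incubation at 37 C. EC50 values came from concentration-response curves normalized to chenodeoxycholic acid.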

[8] = target: Glucocorticoid receptor (Homo sapiens) (UniProt P04150); assay: qHTS assay for small molecule antagonists of glucocorticoid receptor signaling (AID 588533; active = well fitted inhibition curve with a large enough effect in the signal ratio, with a control signal flat, not every such curve was filed as active; inconclusive = small, poorly fitted or top-dose-only effect, or effect the other way, or a change in a side signal; the % refers to the signal ratio;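 also: cells stimulated with 2 nM dexamethasone as agonist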; also: potency is read from the fitted curve at half-maximal effect)
Glucocorticoid receptor (Homo sapiens), sequence (P04150 whole entry, looked up): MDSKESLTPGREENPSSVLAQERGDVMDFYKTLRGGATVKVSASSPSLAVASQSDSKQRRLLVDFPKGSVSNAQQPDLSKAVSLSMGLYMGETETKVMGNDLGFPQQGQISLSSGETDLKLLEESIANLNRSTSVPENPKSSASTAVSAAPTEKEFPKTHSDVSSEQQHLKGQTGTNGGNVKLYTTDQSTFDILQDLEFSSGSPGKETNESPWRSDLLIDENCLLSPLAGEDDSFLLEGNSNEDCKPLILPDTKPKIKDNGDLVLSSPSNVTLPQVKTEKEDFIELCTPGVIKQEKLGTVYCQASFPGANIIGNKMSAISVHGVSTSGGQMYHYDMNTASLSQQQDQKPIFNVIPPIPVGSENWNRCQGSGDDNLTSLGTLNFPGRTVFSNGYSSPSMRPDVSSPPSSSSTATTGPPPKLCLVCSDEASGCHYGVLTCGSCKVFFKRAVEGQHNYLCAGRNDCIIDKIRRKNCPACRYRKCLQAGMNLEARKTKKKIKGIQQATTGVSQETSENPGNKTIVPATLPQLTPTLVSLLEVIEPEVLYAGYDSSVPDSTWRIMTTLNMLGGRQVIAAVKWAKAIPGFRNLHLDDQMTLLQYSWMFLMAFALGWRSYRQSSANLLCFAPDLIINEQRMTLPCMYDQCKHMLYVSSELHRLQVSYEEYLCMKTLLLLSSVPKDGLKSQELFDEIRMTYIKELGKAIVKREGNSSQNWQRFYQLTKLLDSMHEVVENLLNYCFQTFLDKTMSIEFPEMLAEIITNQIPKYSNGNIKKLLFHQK
In short: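 Antagonist-mode qHTS: compound titrations added to GRE-bla HeLa cells, then dexamethasone 2 nM final; 18 h, 37 C. CCF4 FRET fluorescence normalized to dexamethasone and DMSO; IC50 from Hill fit.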

[9] = qHTS assay for small molecule agonists of the antioxidant response element (ARE) signaling pathway (AID 651741; active = well fitted activation curve with a large enough effect in the signal ratio; inconclusive = small, poorly fitted or top-dose-only effect, or effect the other way, or a change in a side signal; the % refers to the signal ratio; also: potency is read from the fitted curve at half-maximal effect; as to activation: % of control where 0% means no effect)
In short: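 Agonist activity is measured as ARE-driven beta-lactamase expression in a stable HepG2 reporter line, using 16 h compound treatment at 37 C and a FRET substrate fluorescence readout after 2 h.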

[10] = qHTS assay for small molecule activators of the nuclear factor-kappa B (NF-kB) signaling pathway (AID 651749; active = well fitted activation curve with a large enough effect in the signal ratio; inconclusive = small, poorly fitted or top-dose-only effect, or a change in a side signal; the % refers to the signal ratio; also: series mostly up to about 77 µM; % of control where 0% means no effect); details: NF-kB-bla ME-180 cells, beta-lactamase FRET ratio, 16 h; activation: stronger effect = higher value
In short: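 FRET-based beta-lactamase detection in ME-180 cells reports NF-kB response-element-driven transcription following overnight (16 hr) compound treatment.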

[11] = target: Cytochrome P450 3A4 (Homo sapiens) (UniProt P08684); assay: qHTS Assay for Inhibitors and Substrates of Cytochrome P450 3A4 (AID 884; active = well fitted curve in the direction sought with a large enough effect; inconclusive = small, poorly fitted or top-dose-only effect, or another doubt; inactive = no such curve, though single readings can be large; an effect the other way counts as inactive or inconclusive; also: potency is read from the fitted curve at half-maximal effect; nearly all actives have a fitted effect of over 50% in size)
Cytochrome P450 3A4 (Homo sapiens), sequence (P08684 whole entry, looked up): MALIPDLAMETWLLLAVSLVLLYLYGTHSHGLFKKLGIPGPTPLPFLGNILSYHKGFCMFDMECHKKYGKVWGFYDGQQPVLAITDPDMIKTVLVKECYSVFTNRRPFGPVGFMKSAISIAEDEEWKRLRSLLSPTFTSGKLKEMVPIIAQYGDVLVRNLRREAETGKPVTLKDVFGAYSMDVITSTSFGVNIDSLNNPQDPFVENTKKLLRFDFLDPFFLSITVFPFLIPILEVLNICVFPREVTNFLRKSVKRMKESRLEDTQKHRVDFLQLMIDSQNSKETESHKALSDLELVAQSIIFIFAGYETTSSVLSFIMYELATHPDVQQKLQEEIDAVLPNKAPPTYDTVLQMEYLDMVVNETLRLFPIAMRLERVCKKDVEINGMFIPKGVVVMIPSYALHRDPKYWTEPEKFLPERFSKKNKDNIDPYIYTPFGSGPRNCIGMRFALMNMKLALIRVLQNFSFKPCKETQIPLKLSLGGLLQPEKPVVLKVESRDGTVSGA
In short: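 Luminescent readout of luciferin produced by CYP3A4 (20 nM) dealkylation of Luciferin-PPXE, 25 uM (its KM). NADPH-driven reaction ran 60 min at RT after 10 min compound preincubation; data scaled to 57 uM ketoconazole as 100% inhibition.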

[12] = target: Cytochrome P450 3A4 (Homo sapiens) (UniProt P08684); assay: qHTS Assay for Activators of Cytochrome P450 3A4 (AID 885; active = well fitted curve in the direction sought with a large enough effect; inconclusive = small, poorly fitted or top-dose-only effect, or another doubt; inactive = no such curve, though single readings can be large; an effect the other way counts as inactive or inconclusive; also: nearly all actives have a fitted effect of over 65% in size)
In short: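 Using 20nM recombinant human CYP3A4 in potassium phosphate (200mM), substrate Luciferin-PPXE at 25uM, luminescent luciferin detection followed a 60-min RT NADPH reaction; data scaled to 57 uM ketoconazole.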

[13] = Cell Viability - LYMP2-001 (AID 921; active = well fitted curve in the direction sought with a large enough effect; inconclusive = small, poorly fitted or top-dose-only effect, or another doubt; inactive = no such curve, though single readings can be large; an effect the other way counts as inactive or inconclusive; also: potency is read from the fitted curve at half-maximal effect; nearly all actives have a fitted effect of over 70% in size)
In short: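 Human lymphoblastoid cells (Coriell), 2500 per well, were preincubated 5 hr at 37 C, then exposed to compounds in complete medium for 24 hr at 37 C. Cellular ATP was read by CellTiter-Glo luminescence; AC50 from Hill fits of concentration-response data.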

[14] = MultiTox-Fluor Cytotoxicity Assay - LYMP1-001 - Dead Cells (AID 946; active = well fitted curve in the direction sought with a large enough effect; inconclusive = small, poorly fitted or top-dose-only effect, or another doubt; inactive = no such curve, though single readings can be large; an effect the other way counts as inactive or inconclusive; also: potency is read from the fitted curve at half-maximal effect)
In short: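 In this qHTS, 15 uM tetraoctylammonium bromide defined 100% and DMSO defined basal activity. Lymphoblastoid cells (LYMP1-001, 2500 per well) received compound for 16 hr at 37 C before a fluorogenic dead-cell substrate readout at 485/520 nm.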

[15] = MultiTox-Fluor Cytotoxicity Assay - LYMP1-001 - Live Cells (AID 947; active = well fitted curve in the direction sought with a large enough effect; inconclusive = small, poorly fitted or top-dose-only effect, or another doubt; inactive = no such curve, though single readings can be large; an effect the other way counts as inactive or inconclusive; also: potency is read from the fitted curve at half-maximal effect)
[16] = MultiTox-Fluor Cytotoxicity Assay - LYMP1-002 - Dead Cells (AID 960; active = well fitted curve in the direction sought with a large enough effect; inconclusive = small, poorly fitted or top-dose-only effect, or another doubt; inactive = no such curve, though single readings can be large; an effect the other way counts as inactive or inconclusive; also: potency is read from the fitted curve at half-maximal effect; nearly all actives have a fitted effect of over 60% in size)
In short: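 Concentration-dependent increases in membrane-leaked protease activity are quantified in LYMP1-002 cells after 16 hr treatment; values are normalized against DMSO and tetraoctylammonium bromide (15 uM) controls and AC50 derived by Hill modeling.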

[17] = MultiTox-Fluor Cytotoxicity Assay - LYMP1-003 - Dead Cells (AID 961; active = well fitted curve in the direction sought with a large enough effect; inconclusive = small, poorly fitted or top-dose-only effect, or another doubt; inactive = no such curve, though single readings can be large; an effect the other way counts as inactive or inconclusive; also: potency is read from the fitted curve at half-maximal effect; nearly all actives have a fitted effect of over 70% in size)
In short: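 Acute toxicity is scored as increased dead-cell protease activity in human lymphoblastoid LYMP1-003 cells after 16 h compound exposure in complete culture medium. Activity is normalized to DMSO basal and 15 uM tetraoctylammonium bromide as full response.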

[18] = target: Nuclear receptor ROR-gamma (Homo sapiens) (UniProt P51449); assay: qHTS assay for small molecule antagonists of the retinoid-related orphan receptor gamma (ROR-gamma) signaling pathway (AID 651802; active = well fitted curve in the direction sought with a large enough effect; inconclusive = small, poorly fitted or top-dose-only effect, or another doubt; inactive = no such curve, though single readings can be large; an effect the other way counts as inactive or inconclusive; also: potency is read from the fitted curve at half-maximal effect; nearly all actives have a fitted effect of over 60% in size)
Nuclear receptor ROR-gamma (Homo sapiens), sequence (P51449 whole entry, looked up): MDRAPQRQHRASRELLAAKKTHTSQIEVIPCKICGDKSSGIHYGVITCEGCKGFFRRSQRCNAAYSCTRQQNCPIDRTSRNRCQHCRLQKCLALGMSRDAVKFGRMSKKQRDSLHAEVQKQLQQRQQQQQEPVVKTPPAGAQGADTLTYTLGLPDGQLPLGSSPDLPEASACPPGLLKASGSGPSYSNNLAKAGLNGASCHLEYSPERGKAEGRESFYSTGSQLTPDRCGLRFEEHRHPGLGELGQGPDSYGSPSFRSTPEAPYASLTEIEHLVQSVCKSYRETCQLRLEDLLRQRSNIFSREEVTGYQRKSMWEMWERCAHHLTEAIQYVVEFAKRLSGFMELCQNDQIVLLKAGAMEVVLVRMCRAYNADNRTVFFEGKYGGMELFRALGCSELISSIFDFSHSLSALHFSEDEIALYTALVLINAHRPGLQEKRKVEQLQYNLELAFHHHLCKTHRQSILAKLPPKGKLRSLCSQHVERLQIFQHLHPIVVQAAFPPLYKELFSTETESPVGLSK
In short: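 Doxycycline-induced reporter activity in engineered CHO cells (TET-inducible ROR, RORE-LUC) was measured by luminescence after 16hr compound exposure at 37C.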

COc1ccc(C(O)(c2cncnc2)C2CC2)cc1 (stereo unspecified)
inactive: Potency [1] | Potency [2] | activity change % (negative = inhibition) [4] -4.75% | outcome [5]
-7.16%: max response [3]

O=P(OCC(Br)CBr)(OCC(Br)CBr)OCC(Br)CBr (stereo unspecified)
active: Potency [1] 35.5 µM [inhibitor]
inactive: activation [6] -12.7% | activation [7] 0.554% | activity change % (negative = inhibition) [4] -25.3%

CC(=O)[C@H]1[C@H](C#N)C[C@H]2[C@@H]3CC=C4C[C@@H](O)CC[C@]4(C)[C@H]3CC[C@@]21C
inactive: Potency [1] | activation [7] -2.16% and -0.929%

O=C(O)C(F)(F)C(F)(F)C(F)(F)C(F)(F)C(F)(F)F
6.49%: max response [3]
inactive: Potency [1] | Potency [8] | activity change % (negative = inhibition) [4] 8.21% | Potency [9]

CCC/C(=N\OCC)C1=C(O)CC(CC(C)SCC)CC1=O (stereo unspecified)
inactive: Potency [1] | Potency [8] | Potency [9] | activation [10] 0.879% | outcome [5]

Clc1ccc([C@@]2(Cn3cncn3)C[C@@H](Br)CO2)c(Cl)c1
inactive: Potency [1] | Potency [2] | activation [7] 3.84% | activity change % (negative = inhibition) [4] 11.5% | activation [10] -2.08%

Clc1ccc([C@@]2(Cn3cncn3)C[C@H](Br)CO2)c(Cl)c1
inactive: Potency [1] | Potency [2] | activation [7] -2.3% | Potency [8] | activity change % (negative = inhibition) [4] 2.29% | Potency [9] | activation [10] -1.71%

CCOP(=S)(NC(C)C)Oc1ccccc1C(=O)OC(C)C (stereo unspecified)
inactive: Potency [1] | Potency [2] | activation [7] 8.84% | Potency [8] | Potency [9]

C=CC(=O)OCC(CO)(COC(=O)C=C)COC(=O)C=C
inactive: Potency [12] | activation [7] 1.06%
active: Potency [11] 7.94 µM | Potency [13] 3.16 µM | Potency [14] 7.94 µM | Potency [15] 6.31 µM | Potency [16] 3.16 µM | Potency [17] 7.94 µM | Potency [1] 7.94 µM [inconclusive] | Potency [8] 22.4 µM and 20 µM | Potency [9] 24.3 µM | Potency [18] 4.22 µM

CC(Oc1ccc(Cl)cc1Cl)C(=O)O (stereo unspecified)
inactive: Potency [1] | activation [7] -0.107% | Potency [8] | activation [10] -1.28% | outcome [5]
11.7%: max response [3]

CN(C)P(=O)(N(C)C)N(C)C
inactive: Potency [1] | Potency [2] | activation [7] 3.22% | activity change % (negative = inhibition) [4] -0.373% | outcome [5]
-16.8%: max response [3]

COC(=O)c1sccc1S(=O)(=O)NC(=O)Nc1nc(C)nc(OC)n1
-0.622%: max response [3]
inactive: Potency [1] | Potency [9] | outcome [5]

CN(C)c1nc(=O)n(C2CCCCC2)c(=O)n1C
-8.9%: max response [3]
inactive: Potency [1] | Potency [2] | activation [7] -1.35% | activity change % (negative = inhibition) [4] -5.49% | Potency [9] | outcome [5]

CSC(=O)c1c(C(F)F)nc(C(F)(F)F)c(C(=O)SC)c1CC(C)C
inactive: Potency [1] | activity change % (negative = inhibition) [4] -31.5%

O=S(=O)(c1ccc(O)cc1)c1ccc(O)cc1
-2.49%: max response [3]
inactive: Potency [1] | Potency [2] | activation [7] -2.06% | Potency [8] | activity change % (negative = inhibition) [4] 5% | outcome [5]

CCOC(=O)Nc1cccc(OC(=O)Nc2ccccc2)c1
active: Potency [9] 24.3 µM
inactive: Potency [1] | Potency [8] | activity change % (negative = inhibition) [4] 5.59%
2.58%: max response [3]

CC1(c2ccc(Oc3ccccc3)cc2)OC(=O)N(Nc2ccccc2)C1=O (stereo unspecified)
inactive: activation [7] 4.14%
active: Potency [1] 15.8 µM [inhibitor] | Potency [2] 35.5 µM

CCOP(=S)(OCC)Oc1ccc(S(C)=O)cc1 (stereo unspecified)
-0.202%: max response [3]
inactive: Potency [1] | activity change % (negative = inhibition) [4] -4.14% | Potency [9]

Cc1ccccc1C(=O)Nc1cccc(OC(C)C)c1
inactive: Potency [1] | activation [6] -11.5% | Potency [8] | activity change % (negative = inhibition) [4] 5.62% | Potency [9] | activation [10] 0.221%
-12.9%: max response [3]

O=P(O)(O)CN(CP(=O)(O)O)CP(=O)(O)O
inactive: Potency [1] | Potency [8] | activity change % (negative = inhibition) [4] -9.36% | activation [10] 0.3% | outcome [5]

O=Cc1cccc(Oc2ccccc2)c1
inactive: Potency [1] | Potency [8] | Potency [9] | activation [10] -0.909% | outcome [5]
6.44%: max response [3]

c1cc[n+]2c(c1)-c1cccc[n+]1CC2
-27.8%: max response [3]
inactive: Potency [8] | activity change % (negative = inhibition) [4] 10.8% | activation [10] -2.74%
active: Potency [1] 25.1 µM [inhibitor] | Potency [9] 8.63 µM

CCSC(C)CC1CC(=O)C(/C(CC)=N/OC/C=C/Cl)=C(O)C1 (stereo unspecified)
inactive: Potency [1] | activation [6] 3.31% | Potency [2] | activation [7] 0.0799% | activity change % (negative = inhibition) [4] -26.3% | activation [10] 0.614%

CNC(=O)Oc1ccc(N(C)C)c(C)c1
inactive: Potency [1] | Potency [2] | activation [7] 0.727% | Potency [8] | activity change % (negative = inhibition) [4] -0.485% | outcome [5]

CNC(=S)S
inactive: Potency [1] | Potency [8] | outcome [5]
-26.8%: max response [3]

O=S(=O)(O)C(F)(F)C(F)(F)C(F)(F)C(F)(F)C(F)(F)C(F)(F)F
inactive: Potency [1] | Potency [2] | activation [7] -1.09% and 0.298% | Potency [8] | activation [10] 0.018% and -0.659% | outcome [5]

Cc1c(COC(=O)C2C(/C=C(\Cl)C(F)(F)F)C2(C)C)cccc1-c1ccccc1 (stereo unspecified)
inactive: Potency [1] | Potency [2] | activation [7] 2.08% | activation [10] 1.42%

COP(=S)(OC)Oc1c(Cl)cc(C)cc1Cl
0.267%: max response [3]
inactive: Potency [1] | activation [10] -0.0055%

CNC(=O)Oc1cc(C)cc(C(C)C)c1
inactive: Potency [1] | activity change % (negative = inhibition) [4] 4.48% | outcome [5]
-15.4%: max response [3]

CNC(=O)/C=C(\C)OP(=O)(OC)OC
inactive: Potency [1] | Potency [2] | activity change % (negative = inhibition) [4] -12.7% | Potency [9]
-13.8%: max response [3]
